proKLK7 act: activators of human kallikrein-7 zymogen; purified proKLK7, EDANS-DABCYL substrate fluorescence; 100% is mature enzyme control, 0% vehicle; activation, % at 7 µM; 0.9% of 370,000 active;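 active = activation above the mean of all tested compounds plus 3 SD, computed per campaign excluding outliers beyond control limits, cut at about 13% in these data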
ADAM10 inh: ADAM10 inhibition, QFRET primary screen; 0.62% of 370,000 active; inhibition, % at 7 µM; recombinant ADAM10, EDANS/DABCYL FRET peptide cleavage, 3 h; O14672;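 active = inhibition above a per-campaign cutoff equal to the mean of compounds falling between control-based bounds plus 3 SD, cut at about 20% in these data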;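 also: 0% = DMSO wells while the 100% control is not disclosed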
V-ATPase pH: alters yeast V-ATPase proton transport; S. cerevisiae, pHLuorin cytosolic pH fluorescence; response, % at 10 µM; 0.37% of 350,000 active; AID 504577; in the data active = response mostly above about 7.3%, no sharp cut-off; inactive = mostly below about 5.4%; also: actives read high
ADAM17 inh: inhibitors of human ADAM17. P78536. recombinant ADAM17, EDANS/DABCYL FRET peptide cleavage. inhibition, % at 6.95 µM. 0.83% of 370,000 active;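 active = inhibition above the mean of compounds lying between control limits plus 3 SD, set per campaign, cut at about 8.5% in these data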;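 also: 0% = DMSO-only wells as the low control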
Target sequence (P78536 215-824 limits assumed): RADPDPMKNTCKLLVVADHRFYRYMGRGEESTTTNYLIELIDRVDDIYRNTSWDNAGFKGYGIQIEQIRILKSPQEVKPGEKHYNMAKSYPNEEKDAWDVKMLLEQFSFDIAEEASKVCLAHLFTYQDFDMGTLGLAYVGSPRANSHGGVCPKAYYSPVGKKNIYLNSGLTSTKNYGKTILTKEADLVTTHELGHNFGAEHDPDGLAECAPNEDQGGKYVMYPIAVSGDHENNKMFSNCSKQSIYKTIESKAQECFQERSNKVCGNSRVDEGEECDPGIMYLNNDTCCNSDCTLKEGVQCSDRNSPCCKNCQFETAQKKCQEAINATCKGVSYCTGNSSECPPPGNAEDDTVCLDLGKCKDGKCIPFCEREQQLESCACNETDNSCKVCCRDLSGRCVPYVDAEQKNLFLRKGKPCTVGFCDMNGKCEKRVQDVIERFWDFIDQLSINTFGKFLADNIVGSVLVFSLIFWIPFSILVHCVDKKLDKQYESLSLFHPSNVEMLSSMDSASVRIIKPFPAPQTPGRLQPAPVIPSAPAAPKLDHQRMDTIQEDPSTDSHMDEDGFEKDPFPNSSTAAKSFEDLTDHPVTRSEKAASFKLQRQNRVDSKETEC
ADAM10 confirm: confirmation of inhibitors of human ADAM10; shares compounds with ADAM10 inh; inhibition, % at 6.95 µM; ADAM10 QFRET peptide cleavage, EDANS fluorescence; 1% of 2,100 active; AID 743208;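 active = inhibition above about 20% chosen separately for each screening run, limit read from the data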;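 also: 0% = DMSO wells and 100% = marimastat wells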
ADAM17 counter: inhibits human ADAM17 in ADAM10 exosite counter-screen; shares compounds with ADAM10 inh; ADAM17 QFRET peptide cleavage, EDANS fluorescence; inhibition, % at 6.95 µM; 0.5% of 2,100 active; AID 743214;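 active = mean triplicate inhibition above the solvent-only control wells' mean plus 3 SD, cut at about 12% in these data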;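 also: 0% = DMSO wells and 100% = marimastat wells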
ADAM10 ctr: ADAM10 inhibition, counter-screen for ADAM17 exosite hits; shares compounds with ADAM17 inh; recombinant ADAM10, EDANS/DABCYL FRET peptide cleavage, 3 h; inhibition, % at 6.95 µM; 47% of 2,900 active;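 active = mean inhibition over the triplicate runs exceeds the activity threshold set in the earlier primary screen, cut at about 20% in these data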;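 also: 0% = DMSO wells and 100% = marimastat wells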
ADAM17 confirm: human ADAM17 inhibition, confirmation; shares compounds with ADAM17 inh; recombinant ADAM17, EDANS/DABCYL QFRET peptide cleavage; inhibition, % at 6.95 µM; 65% of 2,900 active;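 active = mean inhibition across replicates above the hit cutoff set in the primary screen, cut at about 8.5% in these data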;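 also: 0% = DMSO wells and 100% = marimastat wells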
* hit, by the source's call; i = inactive; / = no result shown. Sampled rows, rich in hits. Any-hit rate of the full collection: about 2.3%.

SMILES	proKLK7 act	ADAM10 inh	V-ATPase pH	ADAM17 inh	ADAM10 confirm	ADAM17 counter	ADAM10 ctr	ADAM17 confirm
Cc1ccccc1CN(CC(=O)Nc1cccc([N+](=O)[O-])c1)S(=O)(=O)c1ccc(Cl)cc1	1	21*	-2	9.7*	8	3	35*	19*
Cc1ccc(-n2c(SCC(=O)Nc3cccc(S(N)(=O)=O)c3)nc3ccccc32)cc1	0	20*	6	12*	11	4	26*	14*
Cc1ccc(NC(=O)c2cccc(OCc3c(C)noc3C)c2)cc1S(=O)(=O)Nc1ccccc1Cl	0	22*	0	10*	10	3	34*	16*
O=C(CSc1nnc(-c2ccccc2)n1-c1ccc(Cl)cc1)Nc1cccc2ccccc12	0	1	/	1	/	/	/	/
COc1ccc(/C=N/NC(=O)c2ccc(NC(=O)c3cccc([N+](=O)[O-])c3)cc2)c(OC)c1	0	3	1	-1	/	/	/	/
C=CCNc1cccc2c1S(=O)(=O)N[C@@H](CC(C)C)CO2	1	-4	/	-3	/	/	/	/
O=C1NC(=O)C2(CCCc3ccc(N(CCO)CCO)cc32)N1 (stereo not given)	1	-5	/	-3	/	/	/	/
COC(=O)[C@H](Cc1ccccc1)N1CC=CS1(=O)=O	0	-14	/	-6	/	/	/	/
O=C(c1ccc(Cl)c(Cl)c1)N1CCC(=O)N(C(COCc2ccc(Cl)cc2)Cc2ccccc2)CC1 (stereo not given)	-1	20*	-1	9.5*	10	3	34*	16*
Cc1ccc(C)c(C(=O)COC(=O)CCCC(=O)Nc2cc(C(F)(F)F)ccc2Cl)c1	0	20*	-5	9.8*	4	2	25*	11*
Cc1ccc(-c2nc3ccccc3[nH]2)s1	-2	i	-1	-181	/	/	/	/
CC(CNC(=O)[C@@H](Cc1ccccc1)NC(=O)[C@H]1O[C@@H](n2cnc3c(=O)[nH]c(N)nc32)[C@H](O)[C@@H]1O)c1ccccc1 (stereo not given in full)	0	1	/	-2	/	/	/	/
CC(O/N=C/c1ccccc1OC(F)F)C(=O)Nc1cccc(S(=O)(=O)N2CCOCC2)c1 (stereo not given)	1	20*	-3	10*	0	1	7	3
OC(c1ccccc1)(c1nc(-c2ccccc2)cs1)C(F)(F)F (stereo not given)	0	23*	/	8.8*	8	2	33*	17*
Cc1ccc(C2=CC(=O)C[C@H](c3ccc(F)cc3)C2)cc1	0	28*	-1	12*	2	1	22*	17*
Cc1cc(Nc2ccc(Cl)cc2)n(-c2cccc(Cl)c2)n1	0	24*	-3	9.8*	7	2	16	11*
Cc1c(Cl)c([N+](=O)[O-])nn1CC(=O)N1CCCC1	-1	1	1	-2	/	/	/	/
COc1ccc(NC(=O)c2cccc(Oc3ccc([N+](=O)[O-])cc3Cl)c2)cc1	0	22*	4	10*	8	3	30*	18*
CC(C)=CC(=O)Nc1ccc(Cl)cc1	-1	-5	-1	5	/	/	/	/
COc1ccc(-n2c(SCC(=O)Nc3ccc(Oc4ccccc4)cc3)nnc2-c2ccc(C)cc2)cc1	0	-2	/	-4	/	/	/	/
CCC[C@@H](/C=C/C(=O)OC(C)(C)C)Sc1ccc(N)cc1	1	7	/	6	/	/	/	/
COc1ccc(CN(C(=O)c2snc(C(N)=O)c2N)C(C(=O)NC2CCCC2)c2ccc(OC)c(OC)c2)cc1 (stereo not given)	-1	-101	-5	-34	/	/	/	/
C=CCN(CC=C)C[C@@H]1CSCCS(=O)(=O)N1	0	-2	/	-3	/	/	/	/
O=C(NC(=S)NNC(=O)c1ccccc1O)c1ccco1	0	10	8	5	/	/	/	/
Cc1ccc(S(=O)(=O)Nc2ccc(C(OC(=O)c3ccccc3[N+](=O)[O-])(C(F)(F)F)C(F)(F)F)cc2)cc1	0	22*	-4	10*	4	2	47*	27*
SMILES	proKLK7 act	ADAM10 inh	V-ATPase pH	ADAM17 inh	ADAM10 confirm	ADAM17 counter	ADAM10 ctr	ADAM17 confirm
COc1ccc(/C=N/NC(=O)Cc2csc(Nc3cccc(C(F)(F)F)c3)n2)cc1C	0	28*	5	13*	6	2	33*	20*
CCN1C(=O)[C@@H]2[C@@H](c3ccc(-c4ccc(F)cc4)c(OC)c3)N3CCC[C@@]3(C(=O)OC)[C@@H]2C1=O	0	2	-2	0	/	/	/	/
O=C(Nc1ccc(Nc2ccccc2)cc1)c1c(F)c(F)c(F)c(F)c1F	0	20*	4	14*	5	1	30*	14*
OC(c1ccccc1)(c1nc(-c2cccc(F)c2)cs1)C(F)(F)F (stereo not given)	0	33*	/	12*	8	2	39*	18*
COC(=O)Cc1nnn2c1[C@H](C)[C@H](c1ccccc1Br)OC[C@H](C)C2	0	-1	/	0	/	/	/	/
CC(=O)C1(C(=O)Nc2cc(C)cc(C)c2)CC(c2ccccn2)=NO1 (stereo not given)	-1	-20	/	-5	/	/	/	/
CC(C)(C)c1ccc(OCCC(=O)OCC(=O)NC2CCCCC2)cc1	0	5	-6	1	/	/	/	/
CCN(CCCn1c(=S)[nH]c2ccc(N3CCOCC3)cc2c1=O)c1ccccc1	-20	-21	0	-8	/	/	/	/
O=C(C(=O)N1CCN(c2ccccc2Cl)CC1)c1c[nH]c2ccccc12	1	26*	-1	14*	6	1	21*	12*
COc1cc([N+](=O)[O-])cc(/C=N/NC(=O)C(C)Nc2cccc(C)c2)c1O (stereo not given)	0	3	0	2	/	/	/	/
CN[C@H]1C[C@H]2c3[nH]c4c(-c5ccccc5)cccc4c3CCN2C[C@H]1[C@H](C)O	1	-81	/	-16	/	/	/	/
O=C(Nc1ccc(Nc2ccccc2)cc1)c1c(Cl)cccc1Cl	0	12	-1	3	/	/	/	/
O=C(Nc1nc2ccccc2s1)C1CCCN1S(=O)(=O)c1ccc(Cl)cc1 (stereo not given)	0	30*	-1	11*	2	0	33*	17*

Screens (PubChem)
